{
  "source": "PubChem BioAssay AID1626",
  "about": "(SRMLSC, 2009)",
  "note": "Among all 220,000 compounds or so, about 2,000 (0.91%) were called active. About 2% were inconclusive and are not listed. A selection follows. Results with a measured potency or affinity are listed apart. A number with no mark means an inactive call. Rule as the data show it: inconclusive = inhibition above about 80% without an active follow-up result; inactive = below that; test concentration not stated here.",
  "data": [
    {"assay": "M. tuberculosis H37Rv growth inhibitors, H37Rv strain (AID 1626);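 also: bacteria incubated seven days before Alamar blue readout; 0% = bacteria only wells and 100% = bacteria with antibiotic wells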", "conditions": "hits give high values, concentration not given here", "units": {"inhibition": "%"}, "values": [
      {"smiles": "CCOc1ccc(-c2nc(N)ncc2Oc2ccc(OC)cc2)c(O)c1", "inhibition": 1.63},
      {"smiles": "CCOc1ccc(CN2CCN(Cc3cccc4c3OCO4)CC2CCO)cc1", "note": "(centres undefined)", "inhibition": 5.32},
      {"smiles": "CC(OC(=O)c1ccc(Cl)c(S(=O)(=O)Nc2ccc(F)cc2)c1)C(=O)NC(N)=O", "note": "(centres undefined)", "inhibition": -1.89},
      {"smiles": "CCn1c(NN=O)nc2ccccc21", "inhibition": 3.63},
      {"smiles": "CC(=O)C1=C(C)NC(=O)NC1c1cccs1", "note": "(centres undefined)", "inhibition": -8.1},
      {"smiles": "COc1cc(/C=C(\\C#N)c2ccccn2)ccc1OCC(=O)Nc1ccc(Br)cc1", "inhibition": -1.03},
      {"smiles": "C#CC1(NC(=O)NC(C)(C)C)CCCCC1", "inhibition": 2.25},
      {"smiles": "COc1ccccc1NC(=O)COC(=O)c1cnc(C)cn1", "inhibition": 0.5},
      {"smiles": "CCc1cc(C(c2cccc(OC)c2)N2CCOCC2)c(NC(=O)c2ccccc2)s1", "note": "(centres undefined)", "inhibition": 2.32},
      {"smiles": "CCOC(=O)C1(CC/C(C)=N\\NC(N)=O)CC(C)(C)OC1=O", "note": "(centres undefined)", "inhibition": -7.16},
      {"smiles": "Cc1nnc(C)n1/N=C/c1cccc(Oc2ccccc2)c1", "inhibition": 5.69},
      {"smiles": "COC(=O)c1ccsc1NC(=O)C1=COCCO1", "inhibition": 2.57},
      {"smiles": "CNc1nc(C23CC4CC(CC(C4)C2)C3)cs1", "inhibition": 2.54},
      {"smiles": "O=C(NCc1ccccc1)C(=O)Nc1nc(C23CC4CC(CC(C4)C2)C3)cs1", "inhibition": 6.64},
      {"smiles": "CCn1c(SCC(=O)Nc2ccccc2C(=O)OC)nnc1-c1cccc(C)c1", "inhibition": -2.01},
      {"smiles": "CCCCn1c(NC(=S)Nc2ccccc2)nc2ccccc21", "inhibition": 9.5},
      {"smiles": "CN(C)CCCn1c(NC(=O)C2CCCCC2)nc2ccccc21", "inhibition": 3.22},
      {"smiles": "O=C(Nc1nc2ccccc2n1CCN1CCCC1)C1CCCCC1", "inhibition": -3.71},
      {"smiles": "O=C(Nc1nc2ccccc2n1CCN1CCCCC1)C1CCCCC1", "inhibition": 4.2},
      {"smiles": "O=C(Cc1ccccc1)Nc1cccc(N2CCCC2)c1", "inhibition": 2.44},
      {"smiles": "Cc1nnc(NN)n(N)c1=O", "inhibition": -3.11},
      {"smiles": "CCCCOc1ccc(C(=O)N/C(=C/C=C/c2ccccc2)C(=O)O)cc1", "inhibition": -8.39},
      {"smiles": "O=C(N/C(=C/C=C\\c1ccccc1)C(=O)N1CCOCC1)c1ccc(Br)cc1", "inhibition": 64.4},
      {"smiles": "CCC(=O)Nc1ccc(NC(=S)NC(=O)c2cc3ccccc3o2)cc1", "inhibition": 15.4},
      {"smiles": "Cc1ccc(S(=O)(=O)NCC(=O)N(CC(=O)NCC2CCCO2)Cc2ccco2)cc1", "note": "(centres undefined)", "inhibition": 11.1},
      {"smiles": "O=C(Nc1ccccc1N1CCOCC1)c1ccc(N2CCOCC2)c([N+](=O)[O-])c1", "inhibition": 6.98},
      {"smiles": "O=[N+]([O-])c1cc(Cl)ccc1N1CCOCC1", "inhibition": -3.75},
      {"smiles": "COc1ccc(C(=O)c2ccc(N3CCOCC3)c([N+](=O)[O-])c2)cc1", "inhibition": -2.74},
      {"smiles": "O=C(O)c1ccccc1C(=O)c1ccc(N2CCOCC2)c([N+](=O)[O-])c1", "inhibition": 3.64},
      {"smiles": "O=C(OCC(=O)N1CCOCC1)c1ccc(N2CCOCC2)c([N+](=O)[O-])c1", "inhibition": -0.57},
      {"smiles": "Cc1ccc(OC(=O)c2ccc(N3CCOCC3)c([N+](=O)[O-])c2)cc1", "inhibition": 54.1},
      {"smiles": "Cc1sc(NC(=O)CSc2nnc(-c3ccccc3)o2)c(C#N)c1C", "inhibition": -2.26},
      {"smiles": "CCOc1ccc(NC(=O)CC2SC(N)=NC2=O)c([N+](=O)[O-])c1", "note": "(centres undefined)", "inhibition": 2.3},
      {"smiles": "COC(=O)c1ccc(NC(=O)CN2C(=O)C3C4C=CC(C4)C3C2=O)cc1", "note": "(centres undefined)", "inhibition": 1.35},
      {"smiles": "COc1ccc(C(=O)CCNc2cccc(Cl)c2)cc1", "inhibition": 10.7},
      {"smiles": "O=C(CCNc1cc(Cl)cc(Cl)c1)c1cccs1", "inhibition": 74.2},
      {"smiles": "COc1ccc(C(=O)CNc2ccccc2CO)cc1", "inhibition": -0.7},
      {"smiles": "Cc1ccc(NC(=O)CCC(=O)c2cccs2)cc1", "inhibition": 1.21},
      {"smiles": "Cc1ccc(NC(=O)COC(=O)CCC(=O)c2cccs2)cc1", "inhibition": -6.9},
      {"smiles": "CCCOc1ccc(C(=O)CCNc2ccc(C)c(Cl)c2)cc1", "inhibition": 69.1},
      {"smiles": "Cc1ccc(NCCC(=O)c2cccs2)cc1C", "inhibition": 74.8},
      {"smiles": "COc1ccc(C(=O)CNc2ccccc2C#N)cc1", "inhibition": 3.5},
      {"smiles": "CCOc1ccc(-c2nn(-c3ccccc3)cc2/C=C2\\SC(=S)N(Cc3ccco3)C2=O)cc1", "inhibition": -2.18},
      {"smiles": "COc1ccccc1C1=NC(c2ccc(C)cc2)N=C1C", "note": "(centres undefined)", "inhibition": 7.88},
      {"smiles": "COc1ccc(N2C(=O)C3NN=C(C(=O)OCc4ccccc4)C3C2=O)cc1", "note": "(centres undefined)", "inhibition": 1.18},
      {"smiles": "Cc1cccc(NC(=S)N(CCN(C)C)Cc2cc3cccc(C)c3[nH]c2=O)c1", "inhibition": 12.2},
      {"smiles": "CSC1=NC(C)(C)C=C(/C=C/c2ccc(Cl)cc2)N1", "inhibition": -4.38},
      {"smiles": "Cc1c(C(=O)N2CCN(C)CC2)oc2ccc(S(=O)(=O)N3CCOCC3)cc12", "inhibition": -4.68},
      {"smiles": "Cc1cc(C(=O)NC(C)c2ccncc2)no1", "note": "(centres undefined)", "inhibition": -9.57},
      {"smiles": "CCn1c2c(c(C)cc1=O)C(=O)CC(C)(C)C2", "inhibition": -1.17},
      {"smiles": "CC(=O)c1ccc(N2Cc3ccccc3C3(CCOCC3)C2=N)cc1", "inhibition": -1.43},
      {"smiles": "COc1ccccc1CC(=O)NC1CCCc2ccccc21", "note": "(centres undefined)", "inhibition": 1.93},
      {"smiles": "Cc1cc(Nc2ccc3c(c2)OCCO3)n2nc(C)nc2n1", "inhibition": 1.27},
      {"smiles": "CCOC(=O)C(=O)Nc1ccccc1C(=O)OCC", "inhibition": -3.74},
      {"smiles": "CCOC(=O)C1=Nc2ccccc2/C1=C\\c1c(O)n(C)c(=O)n(C)c1=O", "inhibition": -4.93},
      {"smiles": "CC(=O)Nc1cc(C(F)(F)F)ccc1OCC1CCCO1", "note": "(centres undefined)", "inhibition": 4.74},
      {"smiles": "Cc1ccc(-c2cc(C(F)(F)F)n3ncc(C(=O)N4CCCCC4c4cccnc4)c3n2)cc1", "note": "(centres undefined)", "inhibition": 9.06},
      {"smiles": "COc1cccc(-c2cc(C(F)(F)F)n3nc(C(=O)N4CCCCC4c4cccnc4)cc3n2)c1", "note": "(centres undefined)", "inhibition": -1.53},
      {"smiles": "CCN1CCN(C(=S)Nc2ccsc2C(=O)OC)CC1", "inhibition": 2.48},
      {"smiles": "COc1ccc(CCNC(=O)COC(=O)COc2ccc(C#N)cc2)cc1", "inhibition": 3.53},
      {"smiles": "O=C(Nc1nnc(CCc2ccccc2)s1)c1cccs1", "inhibition": -0.19},
      {"smiles": "O=C(Nc1nnc(Cc2ccccc2)s1)c1cccs1", "inhibition": -2.7},
      {"smiles": "Cc1ccc(Cc2cnc(NC(=O)c3ccco3)s2)cc1", "inhibition": -0.28},
      {"smiles": "O=C(Nc1nnc(Cc2ccc(Cl)cc2)s1)c1cccs1", "inhibition": -8}
    ]}
  ]
}
